High-throughput results (PubChem)
MCF10A rereplic = A quantitative high throughput screen for small molecules that induce DNA re-replication in MCF 10a normal breast cells | MCF 10A DNA re-replication, Hoechst nuclear intensity, 48 h | Potency, µM (highest dose often 46.1 µM), without a hit: top-dose activity, positive = re-replication, most hits filed as activators | hit rate 2.9% among 350,000 | AID 624296, 2012; also: % of control where 0% means no effect; nearly all actives have a fitted effect of over 50% in size
HT1080 IDH1KD tx = qHTS for induction of synthetic lethality in tumor cells producing 2HG: qHTS for the HT-1080-IDH1KD cell line; HT-1080 IDH1 knockdown viability, ATP luminescence, 48 h; Potency, µM (highest dose often 46.1 µM), for the others: at the highest dose activity, negative = toxicity, most hits filed as cytotoxic; hit rate 2% among 360,000; AID 686971, 2013;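 also: 0% = DMSO wells and -100% = cell-free medium wells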
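IDH1KD HT-1080 cells, 750/well, RPMI + 5% FBS; compound pinned after 2 h settling; 48 h, 37 °C; CellTiter-Glo luminescence; % activity normalised to DMSO and no-cell wells; curves fitted, classed by r2 and efficacy.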
SW480 rereplic = A quantitative high throughput screen for small molecules that induce DNA re-replication in SW480 colon adenocarcinoma cells. SW480 DNA re-replication, Hoechst DNA content imaging, 48 h. Potency, µM (highest dose often 46.1 µM), without a hit: at the top dose re-replication activation, usual class: activators. hit rate 1.8% among 340,000. AID 624297, 2012; also: % of control where 0% means no effect; nearly all actives have a fitted effect of over 55% in size
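Hoechst fluorescence of nuclei (405 nm excitation, 500-530 nm emission) measured by plate-scanning imager after 48 hr compound exposure at 37 C; re-replication scored as increased number of nuclei with elevated intensity.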
KB-3-1 cytotox = qHTS assay for MDR1-selective chemotherapeutics: Primary screen using the parental adenocarcinoma cell KB-3-1. KB-3-1 viability, CellTiter-Glo ATP luminescence, 72 h. Potency, µM (doses to about 46.1 µM), actives largely listed as cytotoxic. hit rate 1.4% among 400,000; also: % is scaled to controls: 0 for no effect and ±100 for the full control effect; nearly all actives have a fitted effect of over 60% in size
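Screening of KB-3-1 cells (DMEM, 10% FBS, phenol-red free) ran from lowest to highest compound concentration; after 72 h at 37 °C viability was read luminescently and curves fitted.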
KB-V1 cytotox = qHTS assay for MDR1-selective chemotherapeutics: Primary screen using the drug-selected MDR subline cells KB-V1; KB-V1 MDR cells viability, CellTiter-Glo, 72 h; Potency, µM (top dose mostly 46.1 µM), most hits filed as cytotoxic; hit rate 3.4% among 400,000; also: % is scaled to controls: 0 for no effect and ±100 for the full control effect; nearly all actives have a fitted effect of over 60% in size
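In this primary screen, KB-V1 cells overexpressing P-gp are incubated with library compounds (lowest to highest concentration) for 72 h at 37 degrees C before a luminescent ATP viability read.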
HT1080-NT tox = qHTS for induction of synthetic lethality in tumor cells producing 2HG: qHTS for the HT-1080-NT fibrosarcoma cell line; hit rate 1.6% among 360,000; AID 686970, 2013; Potency, µM (highest dose often 46.1 µM), without a hit: at the top dose activity, negative = less viability, hits mostly cytotoxic; HT-1080-NT fibrosarcoma viability, CellTiter-Glo ATP luminescence, 48 h;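 also: NT is the 2HG producing partner of a matched IDH1 knockdown line; 0% = DMSO-treated cells and -100% = media-only wells without cells; nearly all actives have a fitted effect of over 55% in size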
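HT-1080-NT; 750 cells/well; 5% FBS RPMI; 48 h compound, 37 degrees C; CellTiter-Glo luminescence; curve fitting and curve-class assignment.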
Starred values were filed as active, the others as inactive; i = inactive; u = inconclusive; x = no result given; [ ] = dose if it differs, or a comment. Sampled rows, rich in hits. Any-hit rate of the full collection: about 7.9%. Calls follow the shape of the dose curve; as a rule, active = well fitted curve in the direction sought with a large enough effect; inconclusive = small, poorly fitted or top-dose-only effect, or another doubt; inactive = no such curve, though single readings can be large; an effect the other way counts as inactive or inconclusive. Potency is read from the fitted curve at half-maximal effect.

SMILES	MCF10A rereplic	HT1080 IDH1KD tx	SW480 rereplic	KB-3-1 cytotox	KB-V1 cytotox	HT1080-NT tox
CCCCN1C(=O)C(CC(=O)NCCN2CCOCC2)CC(C(=O)N(CC)CC)=C1C (stereo not given)	x	14%	x	i	i	7%
Cc1cccc(/C=C/c2nc3ccccc3c(=O)[nH]2)c1	8.2µM*	u	5.2µM*	u	u	u
Fc1ccccc1COc1cccc(/C=N/n2cnnc2)c1	4%	4%	-3%	i	13µM*	-3%
Cc1cc(N2CCN(S(=O)(=O)c3ccccc3)CC2)c2ccccc2n1	3.7µM*	u	u	i	u	u
O=C(c1ccco1)N1CCN(C(=O)c2cn(-c3ccccc3)nc2-c2ccccc2)CC1	-3%	-4%	4%	i	i	-3%
O=Nc1c(-c2c(O)[nH]c3cc(Br)ccc23)[nH]c2ccccc12	-8%	8.2µM*	u	u	21µM*	5.2µM*
CC(=O)c1c(C)[nH]c(C(=O)OCC(=O)NCc2cccs2)c1C	7%	-27%	-6%	u	13µM*	-5%
Cc1ccc(CN2C(=O)c3ccccc3C2c2nnnn2-c2c(C)cccc2C)cc1 (stereo not given)	x	-21%	x	i	u	-6%
COCCNc1nc(NCc2ccc(C(C)C)cc2)c2sccc2n1	x	18µM*	x	i	i	13µM*
Cc1ccc(-c2[nH]nc(N)c2N=Nc2cccc(Cl)c2C)cc1	21µM*	u	u	u	u	u
Cc1cc(N2CCC(C)CC2)nc(NCc2ccccc2)n1	25%	0%	0.52µM*	13µM*	i	-1%
O=C(NCc1ccco1)c1cnn2c(C(F)F)cc(-c3ccccc3)nc12	8.2µM*	-2%	17%	i	i	0%
Cc1ccc(S(=O)(=O)N(CC(=O)N/N=C/c2cccc(Cl)c2)c2cccc3cccnc23)cc1	u	16%	16µM*	u	u	17%
c1ccc(Cn2nnnc2C(c2ccccc2)N2CCN(Cc3ccncc3)CC2)cc1 (stereo not given)	x	x	x	i	i	x
O=C(N/N=C/c1ccc2ccccc2c1)c1ccc(COc2ccc3c(c2)CCC3)o1	u	u	16%	i	i	u
COc1ccc(COc2cc(-c3cccc(OC)c3)nc3ccc(N)cc23)cc1	0.73µM*	2.1µM*	1.5µM*	u	5.8µM*	0.82µM*
CCN(CC)C(=O)CNC(=O)c1nn(-c2ccc(OC)c(Cl)c2)c(=O)c2ccccc12	0%	-3%	-4%	i	i	-12%
Cc1cccc2cc(CN(C(=O)c3cccc(Cl)c3)c3ccccc3)c(=O)[nH]c12	x	x	x	i	i	x
CCOc1cccc2cc(-c3nnc(NCc4ccco4)s3)c(=O)oc12	21µM*	-19%	u	i	i	-5%
CC(=O)Nc1ccc(SC[C@H](Cc2ccccc2)N2CC[C@@H](N)CCC2=O)cc1	x	x	x	i	i	x
NC(=O)c1cccc(-c2ccnc3c2CC(C(=O)NCC2CC2)O3)c1 (stereo not given)	x	27%	x	i	i	3%
O=C(Nc1ccc2c(c1)OCO2)c1ccc(N2CCCC2)c([N+](=O)[O-])c1	11%	2%	11%	i	23µM*	-18%
COc1c(C)cc(C(O)c2ncc(-c3cccc4ccccc34)[nH]2)cc1C (stereo not given)	x	u	x	u	i	u
Cc1cc(OCC(=O)NNC(=S)NCC2CCCO2)cc(C)c1Cl (stereo not given)	u	-8%	10%	x	x	-3%
CCOC(=O)c1c(NC(=O)C(=O)N/N=C/c2ccccc2O)sc2c1CCCCC2	-1%	u	u	u	3.7µM*	u
SMILES	MCF10A rereplic	HT1080 IDH1KD tx	SW480 rereplic	KB-3-1 cytotox	KB-V1 cytotox	HT1080-NT tox
Cc1cc(-n2c(SCC(=O)NCCC3=CCCCC3)nc3n[nH]c(C)c3c2=N)ccc1Cl	21µM*	u	26%	i	i	18µM*
Cc1ccnc2c1ccc1cccnc12	u	u	-406%	u	u	u
COC(=O)c1c(NC(=O)CN(c2ccccc2)S(C)(=O)=O)sc2c1CCCC2	1%	-7%	-4%	i	10µM*	-8%
CN(Cc1ccccc1NS(=O)(=O)c1ccc2ccccc2c1)C1CCCCC1	u	-21%	16%	i	i	-21%
CC1(C)c2[nH]c3ccccc3c2C[C@H]2C(=O)N(Cc3cccc(F)c3)C(=O)N21	u	x	u	u	i	x
N#Cc1c(N)n(C2CCCCC2)c2nc3ccccc3nc12	1µM*	u	8.2µM*	u	u	u
Cc1cc([N+](=O)[O-])ccc1NC(=O)CCC(=O)N1CCCCC1	0%	6%	-7%	i	i	9%
CCN(CC(=O)Nc1ccccc1C(F)(F)F)C(=O)c1cc(-c2ccccc2)nn1-c1ccccc1	10µM*	-6%	-10%	i	i	2%
CCN1CCCC1CNCc1ccc(OCc2ccc(Cl)nc2)c(OC)c1 (stereo not given)	5.8µM*	-16%	23%	i	i	3%
Cc1cc(=O)[nH]c(SCC(=O)c2ccc(C(C)C)cc2)n1	1%	-9%	-1%	i	i	-1%
Cc1ccc(S(=O)(=O)n2nc(C)cc2C)cc1	u	-8%	-3%	i	i	u
C(=N\n1cnnc1)/c1cccc(Oc2ccccc2)c1	730%[0.0737 µM]	2%	21%	i	i	4%
CC(=O)NC(c1ccco1)c1cc(Cl)c2cccnc2c1O (stereo not given)	x	x	x	i	i	x
